# Measurements: publication PMC7862700, “An all-to-all approach to the identification of sequence-specific readers for epigenetic DNA modifications on cytosine”
# Tests used:
# Assay in all cases: DAPPL (digital affinity profiling via proximity ligation, sequencing); 10 mM Tris-HCl pH 7.5, 50 mM NaCl, 1 mM DTT, 4% glycerol, room temperature, 30 min; GST-TFs on glutathione beads, 16-mer random dsDNA library, 0.1% formaldehyde crosslink after washing; high values mean tight binding
# Conditions in all cases: protein: recombinant; tags: N-terminal GST; dsDNA, one strand shown
# FLI1 = target: T1, FLI1 (Homo sapiens, UniProt Q01543 1-452)
# T1 sequence: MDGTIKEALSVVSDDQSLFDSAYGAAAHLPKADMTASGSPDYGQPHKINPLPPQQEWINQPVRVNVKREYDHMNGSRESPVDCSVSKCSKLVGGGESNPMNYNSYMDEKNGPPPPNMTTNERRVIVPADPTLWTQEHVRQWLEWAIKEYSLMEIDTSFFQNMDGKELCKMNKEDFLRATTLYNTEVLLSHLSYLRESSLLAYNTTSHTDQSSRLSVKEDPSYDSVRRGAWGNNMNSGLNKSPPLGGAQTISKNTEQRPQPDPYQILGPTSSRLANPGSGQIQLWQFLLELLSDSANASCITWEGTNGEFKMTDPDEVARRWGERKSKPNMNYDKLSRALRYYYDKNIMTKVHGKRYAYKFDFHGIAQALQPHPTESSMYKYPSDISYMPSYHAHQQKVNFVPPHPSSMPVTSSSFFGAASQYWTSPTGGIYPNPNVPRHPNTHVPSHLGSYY
# Method in brief: (§1)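 The binding signal reported is, for every hexamer, its read frequency for a factor over its read frequency for the tag-only sample. Reads came from pools of yeast-expressed, GST-fused human transcription factors on glutathione beads, barcoded with DNA and mixed with that sample, which were incubated with 200 nmole of a random double-stranded 16-mer DNA library in Tris/NaCl/DTT/glycerol buffer at room temperature for 30 min. After washing, the pools were crosslinked with 0.1% formaldehyde, proximity-ligated with BsaI/T4 ligase for 1 h at 37 °C, PCR-amplified and sequenced on an Illumina NextSeq500.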
# ELK1 = target: T2, ELK1 (Homo sapiens, UniProt P19419 1-428)
# T2 sequence: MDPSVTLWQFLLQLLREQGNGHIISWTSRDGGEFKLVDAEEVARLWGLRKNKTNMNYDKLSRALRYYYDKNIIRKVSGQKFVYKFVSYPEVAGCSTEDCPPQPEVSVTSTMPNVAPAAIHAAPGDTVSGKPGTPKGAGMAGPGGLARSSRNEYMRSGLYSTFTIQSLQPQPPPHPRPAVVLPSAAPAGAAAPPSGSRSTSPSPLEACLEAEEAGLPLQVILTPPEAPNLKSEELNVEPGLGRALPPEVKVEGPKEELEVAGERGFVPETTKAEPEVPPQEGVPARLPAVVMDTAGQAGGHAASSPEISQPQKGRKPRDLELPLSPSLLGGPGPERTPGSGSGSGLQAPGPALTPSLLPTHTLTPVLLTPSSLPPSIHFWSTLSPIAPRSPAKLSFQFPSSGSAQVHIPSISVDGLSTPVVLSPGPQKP
# Method in brief: as §1
# GABPA = target: T3, GABPA (Homo sapiens, UniProt Q06546 1-454)
# T3 sequence: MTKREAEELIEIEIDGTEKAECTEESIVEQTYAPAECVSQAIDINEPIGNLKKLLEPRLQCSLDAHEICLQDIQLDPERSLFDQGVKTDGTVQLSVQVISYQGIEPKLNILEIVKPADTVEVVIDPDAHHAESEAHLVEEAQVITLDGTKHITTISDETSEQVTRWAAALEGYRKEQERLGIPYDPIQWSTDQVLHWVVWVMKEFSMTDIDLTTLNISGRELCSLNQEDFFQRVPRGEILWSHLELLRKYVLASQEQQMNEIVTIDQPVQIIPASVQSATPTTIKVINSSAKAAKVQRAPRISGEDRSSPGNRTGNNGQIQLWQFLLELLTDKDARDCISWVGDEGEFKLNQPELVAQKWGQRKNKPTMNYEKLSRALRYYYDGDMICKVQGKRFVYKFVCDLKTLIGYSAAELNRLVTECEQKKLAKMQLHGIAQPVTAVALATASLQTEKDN
# Method in brief: as §1
# ERG = target: T4, ERG (Homo sapiens, UniProt P11308 1-479)
# T4 sequence: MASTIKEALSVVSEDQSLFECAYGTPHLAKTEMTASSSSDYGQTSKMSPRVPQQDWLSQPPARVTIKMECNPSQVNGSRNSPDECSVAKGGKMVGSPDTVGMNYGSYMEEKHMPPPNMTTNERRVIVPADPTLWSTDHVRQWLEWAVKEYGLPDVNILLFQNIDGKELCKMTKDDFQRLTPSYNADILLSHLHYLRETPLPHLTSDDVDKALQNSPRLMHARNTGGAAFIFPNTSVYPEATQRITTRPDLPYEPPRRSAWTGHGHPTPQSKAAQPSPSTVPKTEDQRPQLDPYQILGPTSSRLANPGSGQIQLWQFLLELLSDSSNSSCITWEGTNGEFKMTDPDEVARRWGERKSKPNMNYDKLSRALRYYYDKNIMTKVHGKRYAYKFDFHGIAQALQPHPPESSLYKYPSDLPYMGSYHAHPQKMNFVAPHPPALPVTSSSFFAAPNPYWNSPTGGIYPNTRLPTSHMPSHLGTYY
# Method in brief: as §1
# ELF1 = ELF1 (Homo sapiens, UniProt P32519 1-619)
# ELF1, sequence (P32519 whole entry): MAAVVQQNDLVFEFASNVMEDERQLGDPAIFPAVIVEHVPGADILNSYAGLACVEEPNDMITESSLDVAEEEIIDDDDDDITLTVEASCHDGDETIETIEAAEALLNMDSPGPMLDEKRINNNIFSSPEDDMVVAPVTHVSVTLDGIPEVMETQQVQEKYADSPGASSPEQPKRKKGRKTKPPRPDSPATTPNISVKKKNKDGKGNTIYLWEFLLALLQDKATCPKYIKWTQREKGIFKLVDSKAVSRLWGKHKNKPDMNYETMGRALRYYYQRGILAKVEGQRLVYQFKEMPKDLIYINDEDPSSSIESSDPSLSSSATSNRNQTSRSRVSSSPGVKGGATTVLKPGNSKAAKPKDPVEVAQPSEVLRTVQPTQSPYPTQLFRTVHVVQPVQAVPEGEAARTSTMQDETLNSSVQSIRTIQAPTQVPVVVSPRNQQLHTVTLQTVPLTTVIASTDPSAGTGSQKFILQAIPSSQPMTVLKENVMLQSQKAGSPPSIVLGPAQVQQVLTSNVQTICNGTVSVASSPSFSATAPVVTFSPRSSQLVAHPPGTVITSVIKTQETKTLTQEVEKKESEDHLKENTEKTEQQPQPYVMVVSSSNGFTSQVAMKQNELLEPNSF
# Method in brief: as §1
# EHF = target: T5, EHF (Homo sapiens, UniProt Q9NZC4 1-300)
# T5 sequence: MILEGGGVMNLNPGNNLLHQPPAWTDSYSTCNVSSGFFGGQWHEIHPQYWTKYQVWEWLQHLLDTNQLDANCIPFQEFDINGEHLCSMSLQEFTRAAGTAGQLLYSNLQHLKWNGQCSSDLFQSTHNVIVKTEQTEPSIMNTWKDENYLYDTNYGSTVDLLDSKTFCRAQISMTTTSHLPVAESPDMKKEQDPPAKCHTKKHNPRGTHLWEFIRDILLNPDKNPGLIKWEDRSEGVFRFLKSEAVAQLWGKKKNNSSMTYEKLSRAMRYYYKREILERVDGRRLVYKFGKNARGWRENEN
# Method in brief: as §1
# SPI1 = SPI1 (Homo sapiens, UniProt P17947 1-270)
# Method in brief: as §1
# SPIB = SPIB (Homo sapiens, UniProt Q01892 1-262)
# SPIB, sequence (Q01892 whole entry): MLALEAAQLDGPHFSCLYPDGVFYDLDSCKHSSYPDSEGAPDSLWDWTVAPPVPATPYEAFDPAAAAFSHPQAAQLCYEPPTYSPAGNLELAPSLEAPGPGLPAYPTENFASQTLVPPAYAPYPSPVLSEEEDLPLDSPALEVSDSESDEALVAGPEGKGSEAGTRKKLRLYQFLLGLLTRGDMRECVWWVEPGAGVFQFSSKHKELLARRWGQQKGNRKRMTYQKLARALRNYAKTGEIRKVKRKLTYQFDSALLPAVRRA
# Method in brief: as §1
# ELK3 = target: T6, ELK3 (Homo sapiens, UniProt P41970 1-407)
# T6 sequence: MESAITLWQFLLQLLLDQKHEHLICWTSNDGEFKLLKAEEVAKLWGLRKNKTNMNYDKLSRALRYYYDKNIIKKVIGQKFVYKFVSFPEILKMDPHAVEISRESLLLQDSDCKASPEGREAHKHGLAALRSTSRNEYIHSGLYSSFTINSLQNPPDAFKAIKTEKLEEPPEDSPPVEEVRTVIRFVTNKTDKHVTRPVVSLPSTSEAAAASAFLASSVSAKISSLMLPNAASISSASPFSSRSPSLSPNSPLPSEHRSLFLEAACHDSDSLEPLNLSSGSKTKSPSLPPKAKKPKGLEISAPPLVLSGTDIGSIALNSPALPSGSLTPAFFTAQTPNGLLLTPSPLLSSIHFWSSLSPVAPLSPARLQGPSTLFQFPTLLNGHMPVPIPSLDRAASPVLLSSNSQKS
# Method in brief: as §1
# FEV = target: T7, FEV (Homo sapiens, UniProt Q99581 1-238)
# T7 sequence: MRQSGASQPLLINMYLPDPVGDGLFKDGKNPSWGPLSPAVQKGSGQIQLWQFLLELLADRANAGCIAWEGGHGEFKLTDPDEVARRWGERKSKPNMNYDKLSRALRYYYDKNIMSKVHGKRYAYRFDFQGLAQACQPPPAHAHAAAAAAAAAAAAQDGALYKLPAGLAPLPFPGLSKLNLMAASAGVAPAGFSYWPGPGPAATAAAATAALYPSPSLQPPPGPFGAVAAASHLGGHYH
# Method in brief: as §1
# ETV5 = ETV5 (Homo sapiens, UniProt P41161 1-510)
# ETV5, sequence (P41161 whole entry): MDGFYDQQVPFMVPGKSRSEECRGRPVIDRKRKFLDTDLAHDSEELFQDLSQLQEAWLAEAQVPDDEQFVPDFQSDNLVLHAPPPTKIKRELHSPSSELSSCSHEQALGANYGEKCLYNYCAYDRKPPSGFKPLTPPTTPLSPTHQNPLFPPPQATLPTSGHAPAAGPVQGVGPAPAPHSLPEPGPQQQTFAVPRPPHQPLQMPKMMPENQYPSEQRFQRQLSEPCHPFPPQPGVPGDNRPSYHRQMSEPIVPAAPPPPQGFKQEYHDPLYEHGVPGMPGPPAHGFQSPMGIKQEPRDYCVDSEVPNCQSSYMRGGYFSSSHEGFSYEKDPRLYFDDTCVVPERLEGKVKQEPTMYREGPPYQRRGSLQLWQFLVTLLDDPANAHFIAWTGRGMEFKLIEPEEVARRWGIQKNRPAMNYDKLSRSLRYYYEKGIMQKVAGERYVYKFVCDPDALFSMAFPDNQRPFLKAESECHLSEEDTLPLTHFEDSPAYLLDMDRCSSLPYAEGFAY
# Method in brief: as §1
# SPIC = target: T8, SPIC (Homo sapiens, UniProt Q8N5J4 1-248)
# T8 sequence: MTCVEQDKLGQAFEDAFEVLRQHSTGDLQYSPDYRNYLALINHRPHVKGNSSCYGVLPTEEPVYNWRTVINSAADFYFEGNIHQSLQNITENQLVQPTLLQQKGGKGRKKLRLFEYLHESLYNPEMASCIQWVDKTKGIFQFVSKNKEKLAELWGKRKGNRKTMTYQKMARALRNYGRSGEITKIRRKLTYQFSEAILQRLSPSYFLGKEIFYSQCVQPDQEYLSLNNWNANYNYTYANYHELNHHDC
# Method in brief: as §1
# ELF4 = ELF4 (Homo sapiens, UniProt Q99607 1-663)
# ELF4, sequence (Q99607 whole entry): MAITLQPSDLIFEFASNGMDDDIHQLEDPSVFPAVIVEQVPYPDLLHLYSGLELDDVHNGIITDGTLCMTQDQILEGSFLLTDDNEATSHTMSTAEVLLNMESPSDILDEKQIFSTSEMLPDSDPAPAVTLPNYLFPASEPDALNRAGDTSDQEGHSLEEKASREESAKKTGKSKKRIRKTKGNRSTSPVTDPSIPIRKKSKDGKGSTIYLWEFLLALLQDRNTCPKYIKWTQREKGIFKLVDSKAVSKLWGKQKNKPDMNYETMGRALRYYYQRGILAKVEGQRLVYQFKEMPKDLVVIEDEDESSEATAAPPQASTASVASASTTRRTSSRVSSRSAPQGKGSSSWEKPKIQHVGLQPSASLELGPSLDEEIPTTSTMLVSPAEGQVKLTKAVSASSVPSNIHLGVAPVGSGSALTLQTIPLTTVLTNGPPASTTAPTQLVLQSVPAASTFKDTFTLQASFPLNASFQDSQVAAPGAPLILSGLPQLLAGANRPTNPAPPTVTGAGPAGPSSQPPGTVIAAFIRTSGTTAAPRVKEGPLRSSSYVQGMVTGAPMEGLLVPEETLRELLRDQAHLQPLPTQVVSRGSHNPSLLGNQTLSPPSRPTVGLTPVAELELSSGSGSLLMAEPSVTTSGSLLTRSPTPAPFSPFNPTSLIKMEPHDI
# Method in brief: as §1
# ELK4 = target: T9, ELK4 (Homo sapiens, UniProt P28324-2 1-405)
# T9 sequence: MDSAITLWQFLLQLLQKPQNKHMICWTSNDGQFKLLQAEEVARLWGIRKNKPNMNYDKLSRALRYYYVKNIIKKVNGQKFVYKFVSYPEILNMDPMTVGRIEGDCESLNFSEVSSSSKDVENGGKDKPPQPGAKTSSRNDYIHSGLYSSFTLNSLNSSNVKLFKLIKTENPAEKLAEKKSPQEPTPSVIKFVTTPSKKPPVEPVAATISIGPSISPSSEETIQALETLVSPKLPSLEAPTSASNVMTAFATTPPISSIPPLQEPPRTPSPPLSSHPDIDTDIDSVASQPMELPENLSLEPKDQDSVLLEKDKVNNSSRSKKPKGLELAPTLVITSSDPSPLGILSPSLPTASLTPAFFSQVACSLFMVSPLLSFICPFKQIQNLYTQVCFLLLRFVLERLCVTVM
# Method in brief: as §1
# ETV2 = target: T10, ETV2 (Homo sapiens, UniProt O00321 1-342)
# T10 sequence: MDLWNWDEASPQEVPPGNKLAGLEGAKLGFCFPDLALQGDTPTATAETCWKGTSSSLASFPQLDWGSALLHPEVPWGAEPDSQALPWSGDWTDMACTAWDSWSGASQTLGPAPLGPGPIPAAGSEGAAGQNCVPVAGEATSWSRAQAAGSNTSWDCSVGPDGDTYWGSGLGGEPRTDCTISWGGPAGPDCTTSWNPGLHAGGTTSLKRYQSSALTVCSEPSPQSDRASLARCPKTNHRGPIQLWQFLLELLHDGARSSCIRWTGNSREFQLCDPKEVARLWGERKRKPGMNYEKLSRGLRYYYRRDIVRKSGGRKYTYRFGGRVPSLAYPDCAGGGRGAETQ
# Method in brief: as §1
# ELF3 = target: T11, ELF3 (Homo sapiens, UniProt P78545 1-371)
# T11 sequence: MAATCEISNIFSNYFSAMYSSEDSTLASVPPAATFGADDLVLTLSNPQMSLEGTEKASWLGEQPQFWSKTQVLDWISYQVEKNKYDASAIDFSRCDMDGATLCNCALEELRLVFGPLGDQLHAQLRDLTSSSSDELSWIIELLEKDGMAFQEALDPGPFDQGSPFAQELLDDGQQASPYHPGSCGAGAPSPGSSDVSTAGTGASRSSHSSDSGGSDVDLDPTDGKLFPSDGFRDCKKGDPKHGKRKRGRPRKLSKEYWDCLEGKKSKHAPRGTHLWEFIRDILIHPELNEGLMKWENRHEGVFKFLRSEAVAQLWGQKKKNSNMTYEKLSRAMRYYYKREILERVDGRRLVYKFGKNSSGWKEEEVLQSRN
# Method in brief: as §1
# CRX = CRX (Homo sapiens, UniProt O43186 1-299)
# CRX, sequence (O43186 whole entry): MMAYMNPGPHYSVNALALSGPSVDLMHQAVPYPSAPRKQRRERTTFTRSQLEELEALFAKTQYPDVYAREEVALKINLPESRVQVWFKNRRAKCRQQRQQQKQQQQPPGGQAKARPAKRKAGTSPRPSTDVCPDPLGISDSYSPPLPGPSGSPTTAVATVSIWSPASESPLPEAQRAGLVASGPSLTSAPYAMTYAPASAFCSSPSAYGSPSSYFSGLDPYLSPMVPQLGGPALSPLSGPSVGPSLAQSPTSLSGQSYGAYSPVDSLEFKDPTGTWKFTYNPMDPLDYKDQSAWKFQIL
# Method in brief: as §1
# ETV1 = ETV1 (Homo sapiens, UniProt P50549 1-477)
# ETV1, sequence (P50549 whole entry): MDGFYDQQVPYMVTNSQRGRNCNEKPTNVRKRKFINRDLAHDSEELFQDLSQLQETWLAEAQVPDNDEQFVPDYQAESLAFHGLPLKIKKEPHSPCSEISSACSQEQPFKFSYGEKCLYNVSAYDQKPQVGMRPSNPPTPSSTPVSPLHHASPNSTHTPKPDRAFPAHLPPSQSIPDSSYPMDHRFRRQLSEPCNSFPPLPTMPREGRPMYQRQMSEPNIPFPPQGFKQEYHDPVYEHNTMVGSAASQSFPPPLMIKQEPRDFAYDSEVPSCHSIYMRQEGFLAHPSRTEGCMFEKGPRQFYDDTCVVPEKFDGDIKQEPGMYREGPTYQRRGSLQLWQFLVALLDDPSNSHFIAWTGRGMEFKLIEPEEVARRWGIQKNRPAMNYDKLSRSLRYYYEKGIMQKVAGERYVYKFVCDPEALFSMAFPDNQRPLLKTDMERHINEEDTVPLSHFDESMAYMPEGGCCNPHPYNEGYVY
# Method in brief: as §1
sequence,measurement,setting,value
CCCCTG,binding signal,FLI1,"1.22 fold enrichment (6-mer frequency, TF over GST control)"
same,binding signal,ELK1,"1.23 fold enrichment (6-mer frequency, TF over GST control)"
same,binding signal,GABPA,"1.26 fold enrichment (6-mer frequency, TF over GST control)"
same,binding signal,ERG,"1.18 fold enrichment (6-mer frequency, TF over GST control)"
same,binding signal,ELF1,"1.22 fold enrichment (6-mer frequency, TF over GST control)"
same,binding signal,EHF,"1.17 fold enrichment (6-mer frequency, TF over GST control)"
same,binding signal,SPI1,"1.25 fold enrichment (6-mer frequency, TF over GST control)"
same,binding signal,SPIB,"1.1 fold enrichment (6-mer frequency, TF over GST control)"
same,binding signal,ELK3,"1.27 fold enrichment (6-mer frequency, TF over GST control)"
same,binding signal,FEV,"1.18 fold enrichment (6-mer frequency, TF over GST control)"
same,binding signal,ETV5,"1.22 fold enrichment (6-mer frequency, TF over GST control)"
same,binding signal,SPIC,"1.16 fold enrichment (6-mer frequency, TF over GST control)"
same,binding signal,ELF4,"1.21 fold enrichment (6-mer frequency, TF over GST control)"
same,binding signal,ELK4,"1.46 fold enrichment (6-mer frequency, TF over GST control)"
same,binding signal,ETV2,"1.03 fold enrichment (6-mer frequency, TF over GST control)"
same,binding signal,ELF3,"1.21 fold enrichment (6-mer frequency, TF over GST control)"
same,binding signal,CRX,"1.07 fold enrichment (6-mer frequency, TF over GST control)"
same,binding signal,ETV1,"1.24 fold enrichment (6-mer frequency, TF over GST control)"
